# Experimental data as given in ChEMBL document CHEMBL5606458, “ASAP - ZIKV NS2B-NS3 protease fluorescence single point” (2024).
# Screen size: about 2,700 compounds; about 160 (5.9%) showed an effect of 50% or more. The entries come from a sample that favours strong results as a whole.
# Target: Nonstructural protein 3 (Zika virus) (UniProt A0A024AXB9)
# Sequence (A0A024AXB9 as listed by the source): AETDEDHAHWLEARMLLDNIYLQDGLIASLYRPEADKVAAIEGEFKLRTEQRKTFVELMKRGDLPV
structure (smiles),measurement,setting,value
O=C(Nc1cccc(N2CCNCC2)c1)c1cccc2ncccc12,inhibition,"PRVABC59, Concentration 49.5 uM, Number of replicates 2.0, Standard deviation 0.4660025311194914 %",12.8%
same,inhibition,"PRVABC59, Concentration 99.01 uM, Number of replicates 2.0, Standard deviation 1.8240670503820091 %",21.1%
same,inhibition,"PRVABC59, Concentration 198.0 uM, Number of replicates 2.0, Standard deviation 0.426059457023535 %",34.4%
CCn1ccnc(N2CC[C@@H](Cc3ccncc3)C2)c1=O,inhibition,"PRVABC59, Concentration 50.0 uM, Number of replicates 2.0, Standard deviation 17.324672814645545 %",18.6%
same,inhibition,"PRVABC59, Concentration 100.0 uM, Number of replicates 2.0, Standard deviation 1.6917913579666908 %",12.9%
same,inhibition,"PRVABC59, Concentration 200.0 uM, Number of replicates 2.0, Standard deviation 5.92774721773736 %",23.1%
CC(C)c1cc(CN2CCC3(CC2)C(=O)NCc2ccccc23)n[nH]1,inhibition,"PRVABC59, Concentration 49.5 uM, Number of replicates 2.0, Standard deviation 2.3847652893231714 %",1.4%
same,inhibition,"PRVABC59, Concentration 99.01 uM, Number of replicates 2.0, Standard deviation 4.553677158798315 %",2.83%
same,inhibition,"PRVABC59, Concentration 198.0 uM, Number of replicates 2.0, Standard deviation 2.2809894644583135 %",6.37%
O=S(=O)(c1c[nH]c2ccccc12)N1CCC(c2cnc3ccc[nH]c2-3)CC1,inhibition,"PRVABC59, Concentration 49.5 uM, Number of replicates 2.0, Standard deviation 0.9724228784365659 %",34%
same,inhibition,"PRVABC59, Concentration 99.01 uM, Number of replicates 2.0, Standard deviation 0.1115050511195736 %",36.4%
same,inhibition,"PRVABC59, Concentration 198.0 uM, Number of replicates 2.0, Standard deviation 2.3986425606638684 %",29%
CCn1ccnc(N2CC[C@H](c3ccc(OC)nc3)C2)c1=O,inhibition,"PRVABC59, Concentration 50.0 uM, Number of replicates 2.0, Standard deviation 2.450630192539874 %",10.5%
same,inhibition,"PRVABC59, Concentration 100.0 uM, Number of replicates 2.0, Standard deviation 0.40502109894604904 %",17.9%
same,inhibition,"PRVABC59, Concentration 200.0 uM, Number of replicates 2.0, Standard deviation 0.08715563662307181 %",30.5%
CCCCCNC(=O)c1cc(Cl)ccc1NS(=O)(=O)c1ccc(Oc2ccccc2Cl)cc1,inhibition,"PRVABC59, Concentration 49.5 uM, Number of replicates 2.0, Standard deviation 0.82866638448688 %",30.5%
same,inhibition,"PRVABC59, Concentration 99.01 uM, Number of replicates 2.0, Standard deviation 0.1903473061675686 %",14.2%
CN(CCS(N)(=O)=O)C(=O)c1cc(Cl)ccc1NS(=O)(=O)c1ccc(Oc2ccccc2Cl)cc1,inhibition,"PRVABC59, Concentration 49.5 uM, Number of replicates 2.0, Standard deviation 4.192376018410405 %",8.99%
same,inhibition,"PRVABC59, Concentration 99.01 uM, Number of replicates 2.0, Standard deviation 3.3291863073712813 %",17.3%
same,inhibition,"PRVABC59, Concentration 198.0 uM, Number of replicates 2.0, Standard deviation 0.7795966632269805 %",72.5%
CCCN(C)C(=O)c1cc(Cl)ccc1NS(=O)(=O)c1ccc(Oc2ccccc2Cl)cc1,inhibition,"PRVABC59, Concentration 49.5 uM, Number of replicates 2.0, Standard deviation 1.6827651888895978 %",30.1%
same,inhibition,"PRVABC59, Concentration 99.01 uM, Number of replicates 2.0, Standard deviation 1.553741884480168 %",42.7%
same,inhibition,"PRVABC59, Concentration 198.0 uM, Number of replicates 2.0, Standard deviation 1.4828704414225533 %",51.4%
